Activity calls are given as the source filed them.
Tests used:
[1] = binders of probe aFSTL3 on microarray, primary screen, stem cell growth factor project, biochemical, small-molecule microarray, fluorescence 635/667 (AID 1064); details: higher = more signal;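 also: measures binding of the biotinylated anti-FSTL3 antibody to printed compounds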
[2] = binders from COS7 lysate, DM2A8 probe, primary screen, torsin A project, cell lysate, small-molecule microarray, fluorescence 635/667 (AID 1065); details: higher = more signal, COS7 lysate expressing mutant human TOR1A
[3] = binders of probe aFGF2 on microarray, primary screen, stem cell growth factor project, biochemical, small-molecule microarray, fluorescence 635/667 (AID 1067); details: higher = more signal;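 also: measures binding of biotinylated aFGF2 protein to printed compounds on slides; z-score merges feature fluorescence and signal-to-noise across triplicate slides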
[4] = binders of probe aFGF10 on microarray, primary screen, stem cell growth factor project, biochemical, small-molecule microarray, fluorescence 635/667 (AID 1071); details: higher = more signal;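 also: score merges 667 nm spot intensity and signal to noise from triplicate slides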
[5] = target: Neurogenic locus notch homolog protein 2 (Homo sapiens) (UniProt Q04721); experiment: Notch2 binders on small-molecule microarrays, primary screen, biochemical, small-molecule microarray, 635 nm fluorescence, stem cell growth factors (AID 1073); details: Notch2 binding, higher = more signal
[6] = target: Pro-neuregulin-1, membrane-bound isoform (Homo sapiens) (UniProt Q02297); experiment: NRG1 binders on small-molecule microarrays, primary screen, psychiatric disease protein project, biochemical, small-molecule microarray, fluorescence 635/667 (AID 1075); details: NRG1 binding, 635 nm fluorescence, higher = more signal;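 also: score combines 667 nm spot fluorescence with signal to noise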
[7] = system: Neuregulin-1 EGF-like domain; experiment: binders of neuregulin-1 EGF-like domain, primary screen, biochemical, small-molecule microarray, 635 nm fluorescence (AID 1081); details: small-molecule microarray binding, higher = more signal;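 also: binding of the protein to compounds printed on small-molecule microarray slides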
[8] = FRG1 promoter luciferase signal modulators, primary screen, FRG1 inhibition for FSHD, cell-based, C2C12 myotubes, firefly/Renilla luciferase, luminescence (AID 1084); details: higher = more signal, called active from +8 up or from −8 down
[9] = binders of probe aFST on microarray, primary screen, stem cell growth factor project, biochemical, small-molecule microarray, fluorescence 635/667 (AID 1086); details: higher = more signal;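 also: score merges 667 nm fluorescence with signal-to-noise of each printed compound spot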
[10] = binders of probe aHhip on microarray, primary screen, stem cell growth factor project, biochemical, small-molecule microarray, fluorescence 635/667 (AID 1087); details: higher = more signal;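 also: score merges spot fluorescence at 667nm with spot signal to noise ratio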
[11] = system: PRMT1 (protein arginine N-methyltransferase 1); experiment: PRMT1 binders on small-molecule microarrays, primary screen, biochemical, small-molecule microarray, 635 nm fluorescence (AID 1088); details: small-molecule microarray binding, higher = more signal;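 also: binding of Prmt1 protein to compounds spotted on small-molecule microarray slides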
[12] = yeast growth modulation, basal conditions, primary screen, YJM789 clinical isolate, OD600, 24 h (AID 1089);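 also: growth of clinical yeast isolate S. cerevisiae YJM 789 seeded 1000 cells per well; test concentration not given here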; details: S. cerevisiae YJM789 growth, higher = more signal, called active from +8 up or from −8 down
[13] = fission yeast growth modulation, primary screen, strain 972, OD600, 24 h, no modulator (AID 1090);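 also: basal condition with compound alone and no growth modifier present; test concentration not given here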; details: S. pombe 972 growth, higher = more signal, called active from +8 up or from −8 down
[14] = S. cerevisiae growth modulation with rapamycin, primary screen, strain BY4716, OD600, 96 h (AID 1091); details: higher = more signal, called active from +8 up or from −8 down; also: test concentration not given here
[15] = target: Torsin-1A-interacting protein 2 (Homo sapiens) (UniProt Q8NFQ8); experiment: LULL1 binders on small-molecule microarray, primary screen, cell lysate, human LULL1 lysate, 635/667 nm fluorescence (AID 1092); details: hLULL1 lysate binding, 635 nm fluorescence, higher = more signal;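 also: probe is lysate of COS7 cells overexpressing human LULL1; score merges per-feature 667 nm fluorescence with signal-to-noise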
[16] = E. coli growth modulation, two-sided OD650, primary screen, E. coli filamentation project, strain DRC41, 24 h (AID 1093); details: OD650, 24 h, higher = more signal, called active from +8 up or from −8 down;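 also: MC1000 strain lacking acrAB efflux and sulA so SOS filamentation is blocked; test concentration not given here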
[17] = small-molecule microarray binders of probe aLefty2, primary screen, biochemical, biotinylated probe, 635/667 nm fluorescence (AID 1094); details: higher = more signal;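 also: score merges spot fluorescence near 667 nm with spot signal-to-noise ratio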
[18] = system: Noggin (protein binding on small-molecule microarray); experiment: Noggin binders on small-molecule microarray, primary screen, biochemical, 635/667 nm fluorescence (AID 1095); details: 635 nm fluorescence, higher = more signal;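 also: score merges 667 nm feature fluorescence with signal to noise over triplicate slides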
[19] = target: Neurogenic locus notch homolog protein 3 (Homo sapiens) (UniProt Q9UM47); experiment: NOTCH3 binders on small-molecule microarray, primary screen, biochemical, 635/667 nm fluorescence (AID 1096); details: NOTCH3 binding, 635 nm fluorescence, higher = more signal
[20] = small-molecule microarray binders of probe aEGFR, primary screen, biochemical, biotinylated probe, 635/667 nm fluorescence (AID 1097); details: higher = more signal;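 also: probe is a biotinylated anti-EGFR antibody binding compounds printed on slides; score combines fluorescence near 667 nm and signal to noise of each spot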

Neurogenic locus notch homolog protein 3 (Homo sapiens), sequence (Q9UM47 whole entry, looked up): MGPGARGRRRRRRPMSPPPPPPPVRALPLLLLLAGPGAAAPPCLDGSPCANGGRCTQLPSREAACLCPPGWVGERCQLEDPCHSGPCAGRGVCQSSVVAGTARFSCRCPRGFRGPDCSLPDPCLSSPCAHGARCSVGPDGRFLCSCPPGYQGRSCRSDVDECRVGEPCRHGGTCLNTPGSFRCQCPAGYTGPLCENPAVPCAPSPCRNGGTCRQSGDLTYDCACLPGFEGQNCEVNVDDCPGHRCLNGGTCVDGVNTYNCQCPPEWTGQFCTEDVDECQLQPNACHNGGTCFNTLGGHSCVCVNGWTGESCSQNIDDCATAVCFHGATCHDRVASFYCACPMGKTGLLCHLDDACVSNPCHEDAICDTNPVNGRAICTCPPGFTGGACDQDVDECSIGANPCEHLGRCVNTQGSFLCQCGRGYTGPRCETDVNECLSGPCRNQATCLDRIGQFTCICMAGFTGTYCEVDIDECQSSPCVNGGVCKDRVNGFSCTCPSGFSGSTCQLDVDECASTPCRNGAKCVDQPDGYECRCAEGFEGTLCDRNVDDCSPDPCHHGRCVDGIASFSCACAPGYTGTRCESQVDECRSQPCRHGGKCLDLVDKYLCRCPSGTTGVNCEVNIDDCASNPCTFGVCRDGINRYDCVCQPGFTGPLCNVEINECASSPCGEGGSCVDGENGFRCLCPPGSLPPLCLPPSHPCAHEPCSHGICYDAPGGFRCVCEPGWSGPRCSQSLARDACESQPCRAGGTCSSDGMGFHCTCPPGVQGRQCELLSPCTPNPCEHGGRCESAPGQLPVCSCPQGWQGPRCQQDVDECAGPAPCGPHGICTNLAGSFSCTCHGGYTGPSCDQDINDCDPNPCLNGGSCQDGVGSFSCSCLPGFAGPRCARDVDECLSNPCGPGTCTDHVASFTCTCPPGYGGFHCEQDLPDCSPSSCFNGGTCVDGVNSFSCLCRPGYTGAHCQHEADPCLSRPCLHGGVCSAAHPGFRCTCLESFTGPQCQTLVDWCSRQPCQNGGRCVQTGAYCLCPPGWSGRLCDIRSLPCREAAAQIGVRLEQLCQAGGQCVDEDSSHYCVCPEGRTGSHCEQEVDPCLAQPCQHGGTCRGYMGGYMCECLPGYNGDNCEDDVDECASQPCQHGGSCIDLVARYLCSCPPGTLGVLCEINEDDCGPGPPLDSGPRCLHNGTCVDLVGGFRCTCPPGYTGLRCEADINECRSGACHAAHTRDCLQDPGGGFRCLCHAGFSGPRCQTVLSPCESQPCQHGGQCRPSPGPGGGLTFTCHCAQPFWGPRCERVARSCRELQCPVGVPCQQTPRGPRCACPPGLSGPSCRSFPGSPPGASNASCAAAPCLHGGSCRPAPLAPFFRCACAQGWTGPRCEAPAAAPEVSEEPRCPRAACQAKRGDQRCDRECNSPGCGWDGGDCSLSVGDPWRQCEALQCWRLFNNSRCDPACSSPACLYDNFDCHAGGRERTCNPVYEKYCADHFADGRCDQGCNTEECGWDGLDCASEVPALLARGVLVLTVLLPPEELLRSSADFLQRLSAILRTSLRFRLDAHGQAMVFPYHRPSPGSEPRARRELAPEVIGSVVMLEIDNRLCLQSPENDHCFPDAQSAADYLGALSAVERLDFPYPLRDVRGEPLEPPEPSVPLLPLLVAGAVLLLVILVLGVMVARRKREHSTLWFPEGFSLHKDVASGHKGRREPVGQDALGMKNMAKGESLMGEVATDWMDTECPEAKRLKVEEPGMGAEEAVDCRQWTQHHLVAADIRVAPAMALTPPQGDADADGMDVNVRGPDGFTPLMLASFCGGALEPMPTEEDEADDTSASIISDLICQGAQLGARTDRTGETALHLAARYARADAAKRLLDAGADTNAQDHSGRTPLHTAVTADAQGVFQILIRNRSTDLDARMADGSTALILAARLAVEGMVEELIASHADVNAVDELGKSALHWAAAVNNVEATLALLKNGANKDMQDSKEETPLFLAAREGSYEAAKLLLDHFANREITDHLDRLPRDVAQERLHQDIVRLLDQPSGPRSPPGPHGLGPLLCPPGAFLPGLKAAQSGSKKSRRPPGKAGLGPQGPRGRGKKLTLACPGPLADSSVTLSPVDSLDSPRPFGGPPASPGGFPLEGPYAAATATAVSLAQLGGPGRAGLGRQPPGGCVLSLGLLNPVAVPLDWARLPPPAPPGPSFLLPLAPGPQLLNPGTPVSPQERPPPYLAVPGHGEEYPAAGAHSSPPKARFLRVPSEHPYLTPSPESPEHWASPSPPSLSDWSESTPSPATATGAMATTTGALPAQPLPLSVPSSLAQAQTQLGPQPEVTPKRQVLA
Torsin-1A-interacting protein 2 (Homo sapiens), sequence (Q8NFQ8 whole entry, looked up): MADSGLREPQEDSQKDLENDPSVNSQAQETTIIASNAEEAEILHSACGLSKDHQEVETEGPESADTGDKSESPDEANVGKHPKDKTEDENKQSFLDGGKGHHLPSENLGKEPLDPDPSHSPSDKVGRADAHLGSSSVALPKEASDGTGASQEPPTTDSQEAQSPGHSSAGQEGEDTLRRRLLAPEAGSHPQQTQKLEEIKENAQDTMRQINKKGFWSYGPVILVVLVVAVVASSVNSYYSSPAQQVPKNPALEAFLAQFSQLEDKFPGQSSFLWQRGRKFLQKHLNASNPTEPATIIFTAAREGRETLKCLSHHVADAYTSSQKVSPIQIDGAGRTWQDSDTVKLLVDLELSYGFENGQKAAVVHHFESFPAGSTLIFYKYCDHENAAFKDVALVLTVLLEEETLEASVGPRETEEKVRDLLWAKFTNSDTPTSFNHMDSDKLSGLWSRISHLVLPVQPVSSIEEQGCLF
Pro-neuregulin-1, membrane-bound isoform (Homo sapiens), sequence (Q02297 whole entry, looked up, the tested form may be a part, canonical isoform): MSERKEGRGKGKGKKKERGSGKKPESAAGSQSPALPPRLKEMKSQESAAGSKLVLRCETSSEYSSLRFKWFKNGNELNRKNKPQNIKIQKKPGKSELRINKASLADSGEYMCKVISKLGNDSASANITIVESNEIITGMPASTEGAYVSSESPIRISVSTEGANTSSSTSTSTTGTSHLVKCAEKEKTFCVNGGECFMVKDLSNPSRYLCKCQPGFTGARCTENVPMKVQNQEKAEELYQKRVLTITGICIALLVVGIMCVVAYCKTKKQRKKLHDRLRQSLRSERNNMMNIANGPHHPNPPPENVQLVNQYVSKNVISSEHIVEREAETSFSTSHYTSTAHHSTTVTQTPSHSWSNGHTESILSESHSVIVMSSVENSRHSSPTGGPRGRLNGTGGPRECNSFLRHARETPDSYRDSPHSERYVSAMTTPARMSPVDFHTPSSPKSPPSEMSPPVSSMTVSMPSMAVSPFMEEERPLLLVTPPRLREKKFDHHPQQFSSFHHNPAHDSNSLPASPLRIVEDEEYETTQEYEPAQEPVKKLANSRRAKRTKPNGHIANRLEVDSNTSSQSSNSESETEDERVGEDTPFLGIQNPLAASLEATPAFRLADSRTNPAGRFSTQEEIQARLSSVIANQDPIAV

Structure (SMILES)	composite z-score [1]	composite z-score [2]	composite z-score [3]	composite z-score [4]	composite z-score [5]	composite z-score [6]	composite z-score [7]	z-score [8]	composite z-score [9]	composite z-score [10]	composite z-score [11]	z-score [12]	z-score [13]	z-score [14]	composite z-score [15]	z-score [16]	composite z-score [17]	composite z-score [18]	composite z-score [19]	composite z-score [20]
CCN1C(=O)[C@H]2[C@H]3[C@H](O)[C@H](O)CC(=NNC(=O)OCc4ccccc4)[C@@H]3CC[C@H]2C1=O	0.18	-0.287	-0.153	0.0519	-0.311	-0.003	-0.514	0.639 (inactive)	0.302	-0.249	-0.738	-0.0309 (inactive)	-0.277 (inactive)	-0.133 (inactive)	0.614	0.801 (inactive)	-0.044	-0.0412	-0.0028	-0.118
CC(=O)OC[C@H]1O[C@H](CC=NOC(C)CN2CCCCc3nc(C)c(C)cc32)C=C[C@@H]1OC(C)=O (stereo not given in full)	-0.349	2.35	-0.071	0.325	0.965	0.0843	0.978	0.851 (inactive)	0.0013	0.158	1.54	-0.814 (inactive)	-0.0245 (inactive)	-0.151 (inactive)	1.51	0.522 (inactive)	0.176	1.13	1.01	0.43
COc1ccc(O[C@H]2C=C[C@@H](c3ccccc3)O[C@@H]2CO)cc1	-0.176	-0.15	-0.121	0.291	-0.359	-0.224	-0.134	0.403 (inactive)	-0.221	0.0458	0.018	0.711 (inactive)	-1.27 (inactive)	-1.02 (inactive)	0.0141	0.299 (inactive)	-0.0603	0.14	0.0607	-0.0146
CC(C)=CCCC(C)=CCON=C1C[C@@H](O)[C@@H](O)[C@@H]2[C@@H]3C(=O)N(Cc4ccc5c(c4)OCO5)C(=O)[C@@H]3CC[C@H]12	-0.386	-0.203	-0.0687	0.584	1.18	0.78	0.615	0.34 (inactive)	0.416	-0.272	1.44	0.329 (inactive)	0.197 (inactive)	-0.251 (inactive)	1.93	0.103 (inactive)	-0.166	0.564	0.907	-0.0271
CCOC(=O)[C@H](CC(C)C)NC(=O)CCC1CC(OC(=O)NCCc2ccc(F)cc2)CC2(CCCC(COC(=O)NCc3cccc(C(F)(F)F)c3)O2)O1 (stereo not given in full)	-0.17	0.13	-0.0924	0.983	1.14	0.806	1.16	-0.0179 (inactive)	-0.0518	-0.0102	1.49	0.643 (inactive)	0.58 (inactive)	0.603 (inactive)	1.6	1.05 (inactive)	-0.103	0.584	0.722	0.0199
CCN1C(C)=C(C(=O)OC)[C@@H](c2ccccc2)N2C(=O)[C@](O)(C(=O)OC)CC(C(C)=O)=C12	-0.619	0.159	-0.205	0.372	0.505	-0.125	-0.254	-1.11 (inactive)	0.101	-0.0618	0.0774	0.02 (inactive)	-1.13 (inactive)	0.712 (inactive)	-0.25	0.302 (inactive)	-0.313	0.768	0.534	-0.0957
COC(=O)[C@H](C)NC(=O)CCC1CC(OC(=O)NCc2ccc3c(c2)OCO3)CC2(CCCC(COC(=O)NCc3ccccc3)O2)O1 (stereo not given in full)	-0.344	0.0374	0.0025	0.721	0.748	0.52	0.877	-0.156 (inactive)	0.0613	-0.212	1.23	0.24 (inactive)	0.532 (inactive)	0.274 (inactive)	1.64	0.326 (inactive)	-0.157	0.888	1.09	-0.0234
CCOC(=O)NN=C1C[C@@H](O)[C@@H](O)[C@@H]2[C@@H]3C(=O)N(c4ccc(F)cc4F)C(=O)[C@@H]3CC[C@H]12	-0.496	0.364	-0.0131	0.202	0.501	-0.0227	0.158	0.816 (inactive)	0.411	-0.137	-0.334	-0.01 (inactive)	-0.816 (inactive)	-0.155 (inactive)	-0.35	0.786 (inactive)	-0.185	0.555	0.625	0.021
C[C@H]1CC[C@@H](C(=O)O)N[C@@H]1c1cccc(N2CCCC2=O)c1	-0.304	0.141	-0.145	0.22	0.408	-0.153	0.17	0.304 (inactive)	0.149	0.107	-0.344	0.31 (inactive)	0.0026 (inactive)	0.374 (inactive)	0.283	0.816 (inactive)	-0.0873	0.49	0.408	-0.123
CC#CCOCCC=C1c2ccccc2[C@@H](OC)[C@@H]1C	-0.35	0.575	-0.143	0.452	0.105	-0.361	0.244	0.181 (inactive)	0.359	0.154	0.513	-0.0953 (inactive)	-2.52 (inactive)	-0.933 (inactive)	0.127	0.596 (inactive)	-0.0266	0.697	0.153	0.0579
